Molecules are shown by their SMILES. Values joined by “and” are separate entries in the source; they are usually repeats but may differ in a detail not shown here. Identical values can stand only once. About 5,700 (36%) of roughly 16,000 compounds were called active. Roughly 24% stayed inconclusive and do not appear here. Calls come from the whole dose curve; as a rule, active = well fitted curve in the direction sought with a large enough effect; inconclusive = small, poorly fitted or top-dose-only effect, or effect the other way; inactive = no such curve, though single readings can be large or run the other way. Some of the results follow.

The AC50 is the midpoint of the concentration-response curve, whichever way the signal moves.
% is set by controls: 0 for no effect and ±100 for the full control effect.

Cytochrome P450 1A2 (Homo sapiens), sequence (P05177 whole entry, looked up): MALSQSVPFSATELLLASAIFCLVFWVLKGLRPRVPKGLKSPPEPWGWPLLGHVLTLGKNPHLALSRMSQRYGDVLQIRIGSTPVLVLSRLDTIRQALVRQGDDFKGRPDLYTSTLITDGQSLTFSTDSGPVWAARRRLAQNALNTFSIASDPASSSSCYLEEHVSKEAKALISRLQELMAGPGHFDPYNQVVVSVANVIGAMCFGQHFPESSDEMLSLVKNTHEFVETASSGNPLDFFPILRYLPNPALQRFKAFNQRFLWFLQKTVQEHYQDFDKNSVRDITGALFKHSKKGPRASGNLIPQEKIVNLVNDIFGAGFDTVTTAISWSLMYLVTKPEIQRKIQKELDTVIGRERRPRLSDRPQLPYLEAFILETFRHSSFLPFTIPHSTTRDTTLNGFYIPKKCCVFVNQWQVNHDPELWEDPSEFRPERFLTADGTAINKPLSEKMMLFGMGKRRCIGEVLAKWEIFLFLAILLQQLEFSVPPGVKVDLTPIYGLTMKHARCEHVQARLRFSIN

This experiment addresses Cytochrome P450 1A2 (Homo sapiens) (UniProt P05177). The experiment in a line: Cytochrome panel assay with activity outcomes. The conditions noted are these: recombinant CYP, pro-luciferin dealkylation, luminescence, p450-cyp1a2; series mostly up to 57.1 µM. How it is done:
The P450 gene superfamily is involved in the metabolism and clearance of xenobiotics. This assay used various human CYP P450 isozymes to measure the dealkylation of various pro-luciferin substrates to luciferin. The luciferin is then measured by luminescence after the addition of a luciferase detection reagent. Pro-luciferin substrate concentration in the assay was equal to its KM for its CYP P450 isozyme. Inhibitors and some substrates limit the production of luciferin, and decrease measured luminescence.
NCGC Assay Protocol Summary:
1, Reagent, 2 uL, Isozyme and Pro-Luciferin
2, Library compounds, 23 nl, 40 uM to 0.24 nM dilution series
3, Controls, 23 nl, Isozyme specific inhibitor
4, Reagent, 2 uL, NADPH regeneration solution
5, Incubation time, 60 min, Isozyme specific temperature
6, Reagent, 4ul, Detection reagent
7, Incubation time, 20 min, Isozyme specific temperature
8, Detection, 1 sec, ViewLux luminescent read
The luciferase-based P450-GloTM Screening Systems were obtained from Promega (Madison, WI) for CYP 1A2 (V9770), CYP 2C9 (V9790), CYP2 C19 (V9880), CYP 2D6 (V9890), and CYP 3A4 Luciferin-PPXE (V9910) and were adapted for 1,536-well microplates and an automated protocol. The control compounds furafylline for 1A2 (F124), sulfaphenazole for CYP 2C9 (S0758), ketoconazole for CYP 2C19 (K1003), quinidine for 2D6 (Q3625), and ketoconazole for 3A4 (K1003) were purchased from Sigma Aldrich (St. Louis, MO). Recombinant P450 enzymes were obtained from baculovirus constructs expressed in insect cells (BD/Gentest).
Medium-binding white solid Kalypsys plates used. Mixtures kept on ice. 1A2: 10 nM 1A2, 100 uM Luc-ME, 100 mM KPO4; 2C9: 10 nM 2C9, 100 uM Luc-H, 25 mM KPO4; 2C19: 5 nM 2C19, 10 uM Luc-H EGE, 50 mM KPO4; 2D6: 5 nM 2D6, 30 uM Luc-ME EGE, 100 mM KPO4; 3A4: 10 nM, 25 uM Luc-PPXE. All amounts are reflected in their final concentration, working concentration is 2x.
NADPH regeneration solution: 1.3 mM NADP+, 3.3 mM glucose-6-phosphate, 3.3 mM MgCl2, 0.4 U/mL glucose-6-phosphate dehydrogenase for all isozymes, 200 mM KPO4 for 3A4. Mixture prepared at RT but kept on ice during automated run.
RT incubation in auxilliary plate hotel for 1A2, 2D6, and 3A4; 37C for 2C9 and 2C19.
Keywords: P450, CYP1A2, CYP2C19, CYP2C9, CYP2D6, CYP3A4, Luciferase, MLSMR, MLSCN, NIH Roadmap, qHTS, NCGC
With `C[C@H](N)Cc1c[nH]c2ccc(OCc3cccs3)cc12`, the AC50 was 1.58 µM (active) and 126 nM (active).

For the molecule `O=C(O)[C@H]1CCN1`, the AC50 result is “inactive”.

On to `O=C(O)[C@H]1[C@H](C(=O)O)[C@H]2CC[C@@H]1O2`, for which the AC50 result is “inactive”.

As for `COc1ccc(NC(=O)N2CC[C@@]3(CCCN(C(=O)Oc4ccccc4)C3)C2)cc1`, the AC50 entry is “inactive”.

For `C[C@H](N)Cc1c[nH]c2ccc(O)cc12`, the AC50 result was “inactive”.

As to `Cn1c(O)c(C(c2ccccn2)c2c(O)n(C)c(=S)n(C)c2=O)c(=O)n(C)c1=S`, the AC50 entry was “inactive”.

For the molecule `CCC1=C(C[C@H]2NCCc3cc(OC)c(OC)cc32)C[C@H]2c3ccccc3CCN2C1`, the activity, negative = inhibition was -6.07% [at 11.4 µM] (inactive).

Regarding `NO`, the AC50 entry is “inactive”.

For the molecule `C[C@]12N[C@@H](Cc3ccccc31)c1ccccc12`, the AC50 entry is “inactive”.

In the case of `CC[N+](CC)(CC)CCOc1cccc(OCC[N+](CC)(CC)CC)c1OCC[N+](CC)(CC)CC`, the AC50 result is “inactive”.

Consider `Cc1cccc([C@H](C)c2cnc[nH]2)c1C`, for which the AC50 is 0.158 µM (active).

With `Oc1ccc2[nH]cc(CCCCN3CC=C(c4ccccc4)CC3)c2c1`, the AC50 is 31.6 µM (active).

As for `C=C(C)CN1CC[C@@]23c4c5ccc(O)c4O[C@H]2c2[nH]c4ccccc4c2C[C@]3(O)[C@@H]1C5`, the AC50 result is “inactive”.

`C=C(C)[C@H]1CC[C@]2(C(=O)O)CC[C@]3(C)[C@@H](CC[C@H]4[C@@]5(C)CC[C@@H](O)C(C)(C)[C@@H]5CC[C@@]43C)[C@H]12`: the activity, negative = inhibition was 10.2% [at 25.6 µM] (inactive).

Consider `CCCCCCCC/C=C\CCCCCCCC(N)=O`, for which the AC50 was 6.31 µM (active).

Turning to `COc1ccc(C(=O)NC2CC3CCCC(C2)N3CC(C)C)cc1OC` (centres undefined), the AC50 entry was “inactive”.

With `COCCNC(=S)N1C2CCC1CC(NC(=O)NC13CC4CC(CC(C4)C1)C3)C2` (centres undefined), the AC50 result was “inactive”.

As to `N/C(=N\N=C/c1ccc(-c2ccc(O)c(C(=O)O)c2)o1)N[N+](=O)[O-]`, the AC50 result was “inactive”.

As to `COc1cc(CCN)c(OC)c(OC)c1`, the AC50 is 3.16 µM (active).

Take `CCNC(=O)[C@@H]1O[C@@H](n2cnc3c(N)ncnc32)[C@@H](O)[C@H]1O`: the AC50 result was “inactive”.

As to `CN1[C@@H]2CC[C@H]1CC(O)C2` (some centres undefined), the activity, negative = inhibition is -12.5% [at 25.6 µM] (inactive).

Turning to `CC(C)(C)NC[C@H](O)c1cc(Cl)c(N)c(Cl)c1`, the AC50 result is “inactive”.

Take `CN1C2C=C3C(C#N)=C(N)C(C#N)(C#N)[C@H](c4c(F)cccc4F)[C@H]3C1CC2` (some centres undefined): the AC50 entry was “inactive”.

`N[C@@H](CSC1c2ccccc2-c2ccccc21)C(=O)O`: the AC50 is 2.51 µM (active).

For the molecule `CCC1(CC)C(=O)C=CNC1=O`, the activity, negative = inhibition was -8.09% [at 25.6 µM] (inactive).

For the molecule `CCCCc1ccc(C(=O)O)nc1`, the activity, negative = inhibition was -5.09% [at 25.6 µM] (inactive).

As for `COCCCN1CCN(c2nnc3n2-c2sc(Br)cc2C(c2ccccc2Cl)=NC3)CC1`, the AC50 result was “inactive”.

In the case of `COc1ccccc1CC1C(=O)C2CCN1CC2` (centres undefined), the AC50 result is “inactive”.

As to `COC(=O)N1CCN(C(=O)Cc2ccc(Cl)c(Cl)c2)[C@H](CN2CCCC2)C1`, the AC50 entry was “inactive”.

For `CCN1C[C@@]2(COC)CC[C@H](OC)[C@]34[C@@H]1[C@]1(OCO[C@@]15C[C@@H](OC)C1C[C@H]3[C@H]5[C@@H]1OC)[C@H](O)[C@@H]24`, the AC50 entry was “inactive”.

Turning to `O=C(O)c1ccccc1-c1c2cc(Br)c(=O)cc-2oc2[c]([Hg])c(O)c(Br)cc12`, the AC50 was 15.8 µM (active).

With `C[C@H](N)c1cccc(Cl)c1Cl`, the AC50 is 1.26 µM (active).

For the molecule `CN1[C@@H](C[C@@H](O)c2ccccc2)CCC[C@@H]1C[C@H](O)c1ccccc1`, the AC50 was 5.01 µM (active).

For the molecule `C/C(=N\OC(=O)NC(C)C)c1sc(-c2ccc(Cl)cc2)nc1C`, the AC50 was 1.12 µM (active).

On to `COc1cc(C=C(C#N)C#N)cc(O)c1O`, for which the AC50 is 12.6 µM (active).

`CCCN1CCC[C@@H]2Cc3[nH]ncc3C[C@H]21`: the AC50 entry is “inactive”.

For the molecule `O=C(Oc1ccccc1)N1CCC2(CCN(Cc3ccccc3)CC2)CC1`, the AC50 entry was “inactive”.

Turning to `NNC(=O)c1ccc(O)cc1`, the AC50 result is “inactive”.

For the molecule `Nc1ncnc2c1ncn2[C@@H]1O[C@@H](COP(=O)(O)CP(=O)(O)OP(=O)(O)O)[C@H](O)[C@@H]1O`, the AC50 entry was “inactive”.

Turning to `CC(=O)O[C@@H]1CN2CCC1CC2`, the AC50 entry is “inactive”.

For `O=C(O)[C@H]1C[C@@H]1[C@H](NP(=O)(c1ccccc1)c1ccccc1)c1ccccc1`, the AC50 entry is “inactive”.

On to `CC[C@@]1(c2ccc(N)cc2)CCC(=O)NC1=O`, for which the AC50 result was “inactive”.

Regarding `O=P(O)(O)C(Cl)(Cl)P(=O)(O)O`, the AC50 entry was “inactive”.

As to `CCC(=Nc1cc(OC)ccc1OC)c1c(O)[nH]c(=O)[nH]c1=O`, the AC50 was 14.1 µM (active).

Regarding `NCC[C@H](O)C(=O)N[C@H]1C[C@@H](N)[C@@H](O[C@H]2O[C@@H](CN)[C@@H](O)[C@@H](O)[C@@H]2N)[C@@H](O[C@H]2O[C@@H](CO)[C@@H](O)[C@@H]2O)[C@@H]1O`, the activity, negative = inhibition was -8.71% [at 25.6 µM] (inactive).

In the case of `c1ccc2nc(N3CCNCC3)ccc2c1`, the AC50 is 1.58 µM (active) and 1.26 µM (active) and 251 nM (active).

`COc1cc(C[C@H](C)N)c(OC)cc1I`: the AC50 was 6.31 µM (active) and 12.6 µM (active).

In the case of `O=C(Nc1ccccc1)N1CCC2(CC1)CCN(C(=O)Oc1ccccc1)CC2`, the AC50 result was “inactive”.

For `C[N+]1(C)C2CC(OC(=O)C(CO)c3ccccc3)CC1[C@@H]1O[C@H]21` (some centres undefined), the AC50 entry was “inactive”.

Consider `Cc1cc(OC(=O)CCCNC(=O)OC(C)(C)C)c2c3c(c(=O)oc2c1)CCC3`, for which the AC50 was 2.24 µM (active).

On to `C[C@H](CN(C)C)C(C#N)(c1ccccc1)c1ccccc1`, for which the activity, negative = inhibition is -3.45% [at 2.29 µM] (inactive).

With `CC(=O)O[C@H]1CC[C@@]2(C)C(=CC[C@@H]3[C@H]2CC[C@]2(C)C(=O)CC[C@H]32)C1`, the AC50 result was “inactive”.

In the case of `N[C@H]1C[C@H]1c1ccccc1`, the AC50 is 5.01 µM (active).

`CCN1C[C@]2(C)CC[C@H](O)[C@@]34[C@@H]5CC6[C@@H](OC)C[C@@](O)([C@@H]5[C@@H]6O)[C@H](C[C@@H]23)[C@H]14`: the AC50 entry is “inactive”.

For `CCN1C[C@]2(COC)CC[C@H](O)[C@@]34[C@@H]5C[C@H]6[C@@H](OC)[C@H]5[C@](O)(C[C@@H]6OC)[C@@](O)([C@@H](OC)[C@H]23)[C@@H]14`, the activity, negative = inhibition was 0.799% [at 25.6 µM] (inactive).

Turning to `C[C@H]1CN(C2CCC(C#N)(c3ccc(F)cc3)CC2)CC[C@@]1(C(=O)O)c1ccccc1` (some centres undefined), the activity, negative = inhibition was -0.959% [at 25.6 µM] (inactive).

Take `NCCc1c[nH]c2ccc(OC(=O)C(=O)O)cc12`: the AC50 was 2.51 µM (active).

For `CCOC(=O)C1Cc2c([nH]c3ccccc23)CN1` (centres undefined), the AC50 was 5.01 µM (active).

In the case of `CC[C@@H]1CN2CCc3cc(OC)c(OC)cc3[C@H]2C[C@@H]1C[C@@H]1NCCc2cc(OC)c(OC)cc21`, the AC50 result was “inactive”.

Source of the values: PubChem BioAssay AID1851 (National Center for Advancing Translational Sciences (NCATS), 2009).
